# According to paper PMC7862700, “An all-to-all approach to the identification of sequence-specific readers for epigenetic DNA modifications on cytosine”:
# Legend:
# Test in all cases: DAPPL (digital affinity profiling via proximity ligation, sequencing); 10 mM Tris-HCl pH 7.5, 50 mM NaCl, 1 mM DTT, 4% glycerol, room temperature, 30 min; GST-TFs on glutathione beads, 16-mer random dsDNA library, 0.1% formaldehyde crosslink after washing; high values mean tight binding
# FLI1 = biological target: T1, FLI1 (Homo sapiens, UniProt Q01543 1-452); settings: protein: recombinant; tags: N-terminal GST; dsDNA, one strand shown
# T1 sequence: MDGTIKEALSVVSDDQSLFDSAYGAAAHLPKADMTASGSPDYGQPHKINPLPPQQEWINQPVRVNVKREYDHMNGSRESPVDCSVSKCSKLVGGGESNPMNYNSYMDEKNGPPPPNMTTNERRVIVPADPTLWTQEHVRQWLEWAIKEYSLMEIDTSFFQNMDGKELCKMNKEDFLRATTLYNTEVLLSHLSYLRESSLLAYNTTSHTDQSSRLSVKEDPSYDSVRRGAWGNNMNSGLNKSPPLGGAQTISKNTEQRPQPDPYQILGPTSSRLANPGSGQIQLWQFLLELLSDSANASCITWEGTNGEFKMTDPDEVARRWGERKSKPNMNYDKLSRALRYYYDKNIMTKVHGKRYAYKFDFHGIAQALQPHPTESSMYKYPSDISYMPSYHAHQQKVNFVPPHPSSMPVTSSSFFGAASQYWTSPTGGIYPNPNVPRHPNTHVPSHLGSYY
# Outline: (§1)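 Each value of binding signal is a hexamer's read frequency for a factor divided by the same hexamer's frequency in the tag-only sample. Barcoded, bead-captured GST fusions of human transcription factors made in yeast were pooled with that sample and incubated with 200 nmole of a random double-stranded 16-mer DNA library in Tris/NaCl/DTT/glycerol buffer at room temperature for 30 min. Washing, 0.1% formaldehyde crosslinking, proximity ligation, PCR and Illumina NextSeq500 sequencing followed.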
# ELK1 = biological target: T2, ELK1 (Homo sapiens, UniProt P19419 1-428); settings: protein: recombinant; tags: N-terminal GST; dsDNA, one strand shown
# T2 sequence: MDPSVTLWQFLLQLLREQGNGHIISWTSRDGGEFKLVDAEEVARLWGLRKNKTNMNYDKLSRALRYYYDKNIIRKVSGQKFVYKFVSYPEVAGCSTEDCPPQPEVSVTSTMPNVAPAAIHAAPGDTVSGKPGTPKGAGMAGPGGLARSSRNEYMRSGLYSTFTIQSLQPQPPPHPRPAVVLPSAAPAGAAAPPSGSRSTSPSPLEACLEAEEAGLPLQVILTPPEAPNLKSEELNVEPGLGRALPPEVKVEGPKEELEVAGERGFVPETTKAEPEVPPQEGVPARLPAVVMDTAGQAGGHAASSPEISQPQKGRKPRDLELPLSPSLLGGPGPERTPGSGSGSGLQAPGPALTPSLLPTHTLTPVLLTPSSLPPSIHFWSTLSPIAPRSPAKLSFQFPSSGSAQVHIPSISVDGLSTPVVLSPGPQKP
# Outline: as §1
# GABPA = biological target: T3, GABPA (Homo sapiens, UniProt Q06546 1-454); settings: protein: recombinant; tags: N-terminal GST; dsDNA, one strand shown
# T3 sequence: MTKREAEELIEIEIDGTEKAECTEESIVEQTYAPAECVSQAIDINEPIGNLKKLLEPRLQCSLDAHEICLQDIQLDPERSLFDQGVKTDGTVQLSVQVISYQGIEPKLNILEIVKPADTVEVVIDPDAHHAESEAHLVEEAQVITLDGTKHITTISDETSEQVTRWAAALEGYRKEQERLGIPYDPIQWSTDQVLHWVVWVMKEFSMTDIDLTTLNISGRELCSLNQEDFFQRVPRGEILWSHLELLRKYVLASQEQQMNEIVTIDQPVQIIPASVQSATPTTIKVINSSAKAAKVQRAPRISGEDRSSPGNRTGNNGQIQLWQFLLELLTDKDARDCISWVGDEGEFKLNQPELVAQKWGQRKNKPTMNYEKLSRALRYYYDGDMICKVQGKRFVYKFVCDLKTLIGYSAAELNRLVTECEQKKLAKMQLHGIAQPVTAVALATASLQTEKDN
# Outline: as §1
# ERG = biological target: T4, ERG (Homo sapiens, UniProt P11308 1-479); settings: protein: recombinant; tags: N-terminal GST; dsDNA, one strand shown
# T4 sequence: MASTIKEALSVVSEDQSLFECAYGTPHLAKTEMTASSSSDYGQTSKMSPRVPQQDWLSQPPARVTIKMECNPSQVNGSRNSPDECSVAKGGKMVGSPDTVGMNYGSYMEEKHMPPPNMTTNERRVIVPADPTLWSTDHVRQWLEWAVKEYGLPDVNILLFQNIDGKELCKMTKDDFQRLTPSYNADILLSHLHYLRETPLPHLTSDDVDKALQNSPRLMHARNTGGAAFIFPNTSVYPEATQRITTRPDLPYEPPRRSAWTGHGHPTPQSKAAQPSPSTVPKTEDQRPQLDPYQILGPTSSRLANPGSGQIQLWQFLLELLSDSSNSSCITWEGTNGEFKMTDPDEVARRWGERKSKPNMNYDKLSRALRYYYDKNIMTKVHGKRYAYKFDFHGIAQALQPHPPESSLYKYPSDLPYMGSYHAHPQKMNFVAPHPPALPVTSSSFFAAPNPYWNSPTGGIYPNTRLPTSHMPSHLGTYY
# Outline: as §1
# ELF1 = ELF1 (Homo sapiens, UniProt P32519 1-619); settings: protein: recombinant; tags: N-terminal GST; dsDNA, one strand shown
# Outline: as §1
# EHF = biological target: T5, EHF (Homo sapiens, UniProt Q9NZC4 1-300); settings: protein: recombinant; tags: N-terminal GST; dsDNA, one strand shown
# T5 sequence: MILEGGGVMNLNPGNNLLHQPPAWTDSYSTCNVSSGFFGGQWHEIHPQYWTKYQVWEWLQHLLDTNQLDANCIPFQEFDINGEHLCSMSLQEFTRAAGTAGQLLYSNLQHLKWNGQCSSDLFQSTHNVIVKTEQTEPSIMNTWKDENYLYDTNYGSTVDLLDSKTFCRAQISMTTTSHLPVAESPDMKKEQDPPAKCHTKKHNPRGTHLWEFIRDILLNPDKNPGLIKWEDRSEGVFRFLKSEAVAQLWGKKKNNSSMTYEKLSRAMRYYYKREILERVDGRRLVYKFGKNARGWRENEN
# Outline: as §1
# SPI1 = SPI1 (Homo sapiens, UniProt P17947 1-270); settings: protein: recombinant; tags: N-terminal GST; dsDNA, one strand shown
# Outline: as §1
# SPIB = SPIB (Homo sapiens, UniProt Q01892 1-262); settings: protein: recombinant; tags: N-terminal GST; dsDNA, one strand shown
# Outline: as §1
# ELK3 = biological target: T6, ELK3 (Homo sapiens, UniProt P41970 1-407); settings: protein: recombinant; tags: N-terminal GST; dsDNA, one strand shown
# T6 sequence: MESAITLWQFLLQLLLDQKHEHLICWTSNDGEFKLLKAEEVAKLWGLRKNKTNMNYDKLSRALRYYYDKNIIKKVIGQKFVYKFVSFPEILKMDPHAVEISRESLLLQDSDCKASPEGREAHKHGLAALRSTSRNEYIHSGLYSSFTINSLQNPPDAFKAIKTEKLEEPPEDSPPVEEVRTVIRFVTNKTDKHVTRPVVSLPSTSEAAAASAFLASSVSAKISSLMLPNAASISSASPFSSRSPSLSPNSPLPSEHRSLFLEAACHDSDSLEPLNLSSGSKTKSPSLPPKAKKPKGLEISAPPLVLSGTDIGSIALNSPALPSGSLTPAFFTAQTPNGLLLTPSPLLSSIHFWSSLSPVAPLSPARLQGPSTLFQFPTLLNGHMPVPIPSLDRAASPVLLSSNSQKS
# Outline: as §1
# FEV = biological target: T7, FEV (Homo sapiens, UniProt Q99581 1-238); settings: protein: recombinant; tags: N-terminal GST; dsDNA, one strand shown
# T7 sequence: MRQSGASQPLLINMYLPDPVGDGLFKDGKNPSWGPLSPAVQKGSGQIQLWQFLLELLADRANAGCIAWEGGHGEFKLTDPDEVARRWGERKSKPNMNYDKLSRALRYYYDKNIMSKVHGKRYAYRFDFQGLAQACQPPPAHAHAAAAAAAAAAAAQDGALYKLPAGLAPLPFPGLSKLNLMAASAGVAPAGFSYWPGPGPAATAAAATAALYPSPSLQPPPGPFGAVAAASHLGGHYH
# Outline: as §1
# ETV5 = ETV5 (Homo sapiens, UniProt P41161 1-510); settings: protein: recombinant; tags: N-terminal GST; dsDNA, one strand shown
# Outline: as §1
# HSF1 = HSF1 (Homo sapiens, UniProt Q00613 1-529); settings: protein: recombinant; tags: N-terminal GST; chain copies: 3; dsDNA, one strand shown
# Outline: as §1
# SPIC = biological target: T8, SPIC (Homo sapiens, UniProt Q8N5J4 1-248); settings: protein: recombinant; tags: N-terminal GST; dsDNA, one strand shown
# T8 sequence: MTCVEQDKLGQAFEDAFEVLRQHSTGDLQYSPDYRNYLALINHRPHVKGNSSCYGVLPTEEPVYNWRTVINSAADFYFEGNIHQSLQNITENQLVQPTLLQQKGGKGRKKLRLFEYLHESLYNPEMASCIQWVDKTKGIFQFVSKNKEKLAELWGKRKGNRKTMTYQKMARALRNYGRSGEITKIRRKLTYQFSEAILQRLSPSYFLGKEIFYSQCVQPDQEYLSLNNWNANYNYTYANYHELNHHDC
# Outline: as §1
# ELF4 = ELF4 (Homo sapiens, UniProt Q99607 1-663); settings: protein: recombinant; tags: N-terminal GST; dsDNA, one strand shown
# Outline: as §1
# ELK4 = biological target: T9, ELK4 (Homo sapiens, UniProt P28324-2 1-405); settings: protein: recombinant; tags: N-terminal GST; dsDNA, one strand shown
# T9 sequence: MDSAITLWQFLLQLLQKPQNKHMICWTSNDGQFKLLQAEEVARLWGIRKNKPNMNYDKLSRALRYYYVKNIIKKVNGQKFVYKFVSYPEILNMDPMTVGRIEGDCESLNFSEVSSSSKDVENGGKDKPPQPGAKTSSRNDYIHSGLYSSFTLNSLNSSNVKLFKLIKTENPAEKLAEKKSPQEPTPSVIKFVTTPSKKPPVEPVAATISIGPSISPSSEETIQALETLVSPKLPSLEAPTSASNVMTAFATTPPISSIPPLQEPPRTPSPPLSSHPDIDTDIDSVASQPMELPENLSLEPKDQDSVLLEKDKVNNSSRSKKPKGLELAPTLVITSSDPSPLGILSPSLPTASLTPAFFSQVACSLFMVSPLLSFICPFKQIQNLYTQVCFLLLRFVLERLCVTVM
# Outline: as §1
# ETV2 = biological target: T10, ETV2 (Homo sapiens, UniProt O00321 1-342); settings: protein: recombinant; tags: N-terminal GST; dsDNA, one strand shown
# T10 sequence: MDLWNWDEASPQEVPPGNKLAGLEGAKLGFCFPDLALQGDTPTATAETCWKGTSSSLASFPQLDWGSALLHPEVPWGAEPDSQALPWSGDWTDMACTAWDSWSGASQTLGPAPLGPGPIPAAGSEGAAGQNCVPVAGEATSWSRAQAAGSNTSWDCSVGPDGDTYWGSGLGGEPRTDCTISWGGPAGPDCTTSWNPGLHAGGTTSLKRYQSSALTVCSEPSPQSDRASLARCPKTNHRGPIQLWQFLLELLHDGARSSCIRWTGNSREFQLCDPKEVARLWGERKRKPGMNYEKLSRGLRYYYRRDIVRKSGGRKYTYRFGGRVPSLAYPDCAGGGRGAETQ
# Outline: as §1
# ELF3 = biological target: T11, ELF3 (Homo sapiens, UniProt P78545 1-371); settings: protein: recombinant; tags: N-terminal GST; dsDNA, one strand shown
# T11 sequence: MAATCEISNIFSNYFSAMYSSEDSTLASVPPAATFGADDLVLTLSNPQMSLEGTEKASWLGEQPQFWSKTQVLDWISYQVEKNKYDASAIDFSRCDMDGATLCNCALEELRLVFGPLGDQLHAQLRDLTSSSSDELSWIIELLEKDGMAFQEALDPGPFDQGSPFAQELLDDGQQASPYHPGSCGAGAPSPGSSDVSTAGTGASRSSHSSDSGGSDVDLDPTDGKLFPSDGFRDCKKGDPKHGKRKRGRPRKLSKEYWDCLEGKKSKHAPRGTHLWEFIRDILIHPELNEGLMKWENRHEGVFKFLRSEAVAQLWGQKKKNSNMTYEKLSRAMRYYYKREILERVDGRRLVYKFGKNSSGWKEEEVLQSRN
# Outline: as §1
# CRX = CRX (Homo sapiens, UniProt O43186 1-299); settings: protein: recombinant; tags: N-terminal GST; dsDNA, one strand shown
# Outline: as §1
# ETV1 = ETV1 (Homo sapiens, UniProt P50549 1-477); settings: protein: recombinant; tags: N-terminal GST; dsDNA, one strand shown
# Outline: as §1
# Chain of SPIB (Q01892 whole entry): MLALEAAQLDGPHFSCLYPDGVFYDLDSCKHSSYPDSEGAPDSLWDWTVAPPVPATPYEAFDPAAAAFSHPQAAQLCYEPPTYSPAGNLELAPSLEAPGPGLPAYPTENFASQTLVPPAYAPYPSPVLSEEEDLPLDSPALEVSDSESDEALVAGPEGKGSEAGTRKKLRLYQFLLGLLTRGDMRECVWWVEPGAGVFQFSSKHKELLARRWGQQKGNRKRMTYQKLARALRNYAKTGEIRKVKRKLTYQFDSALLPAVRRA
# Chain of ELF1 (P32519 whole entry): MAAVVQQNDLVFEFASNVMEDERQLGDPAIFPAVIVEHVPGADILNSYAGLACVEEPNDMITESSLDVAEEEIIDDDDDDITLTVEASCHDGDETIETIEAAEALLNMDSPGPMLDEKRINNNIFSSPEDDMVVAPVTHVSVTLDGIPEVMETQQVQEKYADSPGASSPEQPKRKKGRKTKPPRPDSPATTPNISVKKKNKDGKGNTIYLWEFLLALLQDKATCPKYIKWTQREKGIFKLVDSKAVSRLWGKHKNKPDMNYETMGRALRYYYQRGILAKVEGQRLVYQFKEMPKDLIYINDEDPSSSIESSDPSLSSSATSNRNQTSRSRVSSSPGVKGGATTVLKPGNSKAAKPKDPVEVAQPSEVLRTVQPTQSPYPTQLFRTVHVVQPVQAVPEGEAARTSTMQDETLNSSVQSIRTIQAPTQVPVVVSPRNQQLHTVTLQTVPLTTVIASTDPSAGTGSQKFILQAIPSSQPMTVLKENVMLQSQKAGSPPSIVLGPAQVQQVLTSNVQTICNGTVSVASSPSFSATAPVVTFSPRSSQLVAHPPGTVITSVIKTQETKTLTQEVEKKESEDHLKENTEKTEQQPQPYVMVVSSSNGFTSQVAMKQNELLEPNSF
# Chain of CRX (O43186 whole entry): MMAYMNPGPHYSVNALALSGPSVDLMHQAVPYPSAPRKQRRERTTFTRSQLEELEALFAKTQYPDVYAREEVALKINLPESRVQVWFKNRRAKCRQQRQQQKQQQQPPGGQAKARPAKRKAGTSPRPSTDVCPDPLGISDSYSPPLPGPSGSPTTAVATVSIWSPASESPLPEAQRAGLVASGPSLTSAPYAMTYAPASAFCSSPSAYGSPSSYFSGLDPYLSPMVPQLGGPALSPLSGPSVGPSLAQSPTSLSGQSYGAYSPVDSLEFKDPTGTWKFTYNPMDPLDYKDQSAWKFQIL
# Chain of ETV5 (P41161 whole entry): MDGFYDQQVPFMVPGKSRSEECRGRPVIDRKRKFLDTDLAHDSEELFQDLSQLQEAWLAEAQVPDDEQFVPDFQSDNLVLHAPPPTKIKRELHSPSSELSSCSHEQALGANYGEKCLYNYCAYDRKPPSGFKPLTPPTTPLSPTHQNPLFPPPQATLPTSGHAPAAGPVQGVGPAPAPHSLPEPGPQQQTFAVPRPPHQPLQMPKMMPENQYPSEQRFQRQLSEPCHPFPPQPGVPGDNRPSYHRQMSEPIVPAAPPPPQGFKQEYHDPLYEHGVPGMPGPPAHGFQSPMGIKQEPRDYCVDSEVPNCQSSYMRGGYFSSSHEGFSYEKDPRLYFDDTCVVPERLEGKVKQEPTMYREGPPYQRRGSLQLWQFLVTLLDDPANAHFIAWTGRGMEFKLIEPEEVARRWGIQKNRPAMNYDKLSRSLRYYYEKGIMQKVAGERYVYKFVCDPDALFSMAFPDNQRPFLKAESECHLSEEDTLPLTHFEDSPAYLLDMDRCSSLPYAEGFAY
# Chain of ETV1 (P50549 whole entry): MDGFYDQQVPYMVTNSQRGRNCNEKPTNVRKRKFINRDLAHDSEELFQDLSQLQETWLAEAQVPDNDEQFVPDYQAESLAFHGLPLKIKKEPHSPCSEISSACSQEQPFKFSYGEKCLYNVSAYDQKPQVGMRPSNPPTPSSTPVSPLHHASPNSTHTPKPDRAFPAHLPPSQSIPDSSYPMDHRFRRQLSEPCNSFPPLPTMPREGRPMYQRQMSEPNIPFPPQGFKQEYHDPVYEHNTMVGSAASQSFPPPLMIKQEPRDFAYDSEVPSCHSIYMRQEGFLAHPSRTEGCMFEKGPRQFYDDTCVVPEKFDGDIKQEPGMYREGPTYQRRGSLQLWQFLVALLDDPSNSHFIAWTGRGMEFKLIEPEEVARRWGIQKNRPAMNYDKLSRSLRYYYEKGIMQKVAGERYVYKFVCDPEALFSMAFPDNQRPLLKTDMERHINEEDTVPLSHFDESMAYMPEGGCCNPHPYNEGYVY
# Chain of ELF4 (Q99607 whole entry): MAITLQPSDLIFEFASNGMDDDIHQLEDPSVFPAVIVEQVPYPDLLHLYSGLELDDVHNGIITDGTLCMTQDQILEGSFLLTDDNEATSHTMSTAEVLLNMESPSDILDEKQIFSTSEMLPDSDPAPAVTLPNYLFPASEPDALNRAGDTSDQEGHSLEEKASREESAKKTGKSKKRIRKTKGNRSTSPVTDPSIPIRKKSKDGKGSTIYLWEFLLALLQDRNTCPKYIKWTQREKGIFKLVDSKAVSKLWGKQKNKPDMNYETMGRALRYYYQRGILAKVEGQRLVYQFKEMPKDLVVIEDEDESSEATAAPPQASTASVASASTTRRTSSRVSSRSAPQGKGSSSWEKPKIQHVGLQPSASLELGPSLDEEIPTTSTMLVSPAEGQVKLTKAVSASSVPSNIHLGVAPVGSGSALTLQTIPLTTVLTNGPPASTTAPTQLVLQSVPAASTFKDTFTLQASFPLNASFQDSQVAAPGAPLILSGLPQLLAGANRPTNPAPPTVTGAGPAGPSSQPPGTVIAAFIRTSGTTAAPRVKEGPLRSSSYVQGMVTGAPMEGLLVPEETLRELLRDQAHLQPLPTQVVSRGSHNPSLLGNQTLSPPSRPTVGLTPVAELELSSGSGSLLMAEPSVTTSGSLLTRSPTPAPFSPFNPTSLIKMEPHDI
# Chain of HSF1 (Q00613 whole entry): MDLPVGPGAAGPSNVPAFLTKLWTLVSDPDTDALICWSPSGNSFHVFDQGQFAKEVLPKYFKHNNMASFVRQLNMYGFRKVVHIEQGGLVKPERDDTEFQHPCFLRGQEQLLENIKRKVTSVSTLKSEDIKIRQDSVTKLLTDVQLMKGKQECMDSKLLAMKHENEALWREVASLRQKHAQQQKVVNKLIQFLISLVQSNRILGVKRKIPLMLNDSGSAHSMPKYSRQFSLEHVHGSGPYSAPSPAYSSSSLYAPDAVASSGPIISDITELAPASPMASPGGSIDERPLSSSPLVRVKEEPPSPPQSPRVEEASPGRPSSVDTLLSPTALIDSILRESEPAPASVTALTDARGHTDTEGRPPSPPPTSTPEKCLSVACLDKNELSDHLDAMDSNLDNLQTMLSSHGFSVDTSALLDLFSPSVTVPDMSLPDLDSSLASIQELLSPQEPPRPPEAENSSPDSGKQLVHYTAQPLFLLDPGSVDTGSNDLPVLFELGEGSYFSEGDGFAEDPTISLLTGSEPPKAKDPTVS
sequence,measurement,setting,value
CTTATC,binding signal,FLI1,"1.18 fold enrichment (6-mer frequency, TF over GST control)"
same,binding signal,ELK1,"1.15 fold enrichment (6-mer frequency, TF over GST control)"
same,binding signal,GABPA,"1.16 fold enrichment (6-mer frequency, TF over GST control)"
same,binding signal,ERG,"1.1 fold enrichment (6-mer frequency, TF over GST control)"
same,binding signal,ELF1,"1.21 fold enrichment (6-mer frequency, TF over GST control)"
same,binding signal,EHF,"1.08 fold enrichment (6-mer frequency, TF over GST control)"
same,binding signal,SPI1,"1.2 fold enrichment (6-mer frequency, TF over GST control)"
same,binding signal,SPIB,"1.21 fold enrichment (6-mer frequency, TF over GST control)"
same,binding signal,ELK3,"1.09 fold enrichment (6-mer frequency, TF over GST control)"
same,binding signal,FEV,"1.2 fold enrichment (6-mer frequency, TF over GST control)"
same,binding signal,ETV5,"1.13 fold enrichment (6-mer frequency, TF over GST control)"
same,binding signal,HSF1,"1.6 fold enrichment (6-mer frequency, TF over GST control)"
same,binding signal,SPIC,"1.34 fold enrichment (6-mer frequency, TF over GST control)"
same,binding signal,ELF4,"1.12 fold enrichment (6-mer frequency, TF over GST control)"
same,binding signal,ELK4,"1.18 fold enrichment (6-mer frequency, TF over GST control)"
same,binding signal,ETV2,"1.03 fold enrichment (6-mer frequency, TF over GST control)"
same,binding signal,ELF3,"1.14 fold enrichment (6-mer frequency, TF over GST control)"
same,binding signal,CRX,"2.44 fold enrichment (6-mer frequency, TF over GST control)"
same,binding signal,ETV1,"1.18 fold enrichment (6-mer frequency, TF over GST control)"
